From PubChem BioAssay
Compounds with a hit are over-represented: about 3.1% of the library has one in this group of screens.
Tau fluor cs – counter-screen for tau fibril formation inhibitors | Potency, µM (doses to about 57.7 µM), inactives show at the highest dose activity change, negative = decrease | tau K18 P301L Alexa594 fluorescence, heparin fibrillization | actives 0.93% (n = 280,000); further: nearly all actives have a fitted effect of over 55% in size
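Human tau K18 P301L (15 uM unlabeled, 0.24 uM Alexa 594-labeled) in 100 mM sodium acetate pH 7 with 20 uM heparin, 6 hr at 37 C. ThT 30 uM added, 1 hr ambient; Alexa 594 FP and total fluorescence read at 555/632 nm.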
Tau ThT inhib – tau fibrillization inhibition (ThT binding); P10636; recombinant tau K18 P301L, heparin-induced fibrillization, ThT fluorescence; Potency, µM (titrated, usually from 57.4 µM), without a hit: at the top dose activity, negative = inhibition, hits mostly inhibitors; actives 2.1% (n = 270,000); further: nearly all actives have a fitted effect of over 55% in size
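In this qHTS, human K18 P301L tau is incubated with compound and heparin for 6 hr at 37 C, and Thioflavin T fluorescence then reports fibril load.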
TRb-SRC2 inh – inhibitors of human thyroid hormone receptor beta-SRC2 interaction; Potency, µM (top dose mostly 106 µM), for the others: top-dose activity change, negative = inhibition, usual class: inhibitors; actives 0.065% (n = 280,000); TRbeta-SRC2 peptide binding, fluorescence polarization; receptor liganded with 1 µM T3;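 further: plate controls were bound peptide for no effect and peptide without receptor for full effect; nearly all actives have a fitted effect of over 50% in size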
Target sequence (P10828 whole entry, looked up): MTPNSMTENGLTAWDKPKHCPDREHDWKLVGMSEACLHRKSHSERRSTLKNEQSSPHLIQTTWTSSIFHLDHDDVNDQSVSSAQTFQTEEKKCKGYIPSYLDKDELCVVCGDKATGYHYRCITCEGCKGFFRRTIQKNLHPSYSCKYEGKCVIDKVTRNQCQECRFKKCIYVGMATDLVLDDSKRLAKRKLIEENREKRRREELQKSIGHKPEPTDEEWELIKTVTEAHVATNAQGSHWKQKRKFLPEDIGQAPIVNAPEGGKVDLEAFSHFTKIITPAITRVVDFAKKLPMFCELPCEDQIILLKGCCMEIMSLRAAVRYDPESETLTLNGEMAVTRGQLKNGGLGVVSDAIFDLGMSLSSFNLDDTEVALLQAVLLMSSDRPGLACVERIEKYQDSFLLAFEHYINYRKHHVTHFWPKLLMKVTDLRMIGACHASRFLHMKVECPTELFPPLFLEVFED
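Human TRb ligand-binding domain (0.6 uM) is mixed with 20 nM Texas Red SRC2 peptide and 1 uM T3; after compound addition and 5 hr at ambient temperature, polarization is measured and normalized to unbound and bound controls.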
Tau FP inhib – tau fibrillization inhibition (FP) | K18 P301L tau heparin fibrillization, Alexa594 FP, 6 h | Potency, µM (top dose mostly 57.7 µM), for inactives: at the highest dose activity, negative = inhibition, actives largely listed as inhibitors | P10636 | AID 1468 | actives 0.39% (n = 280,000); further: nearly all actives have a fitted effect of over 55% in size
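Heparin (20 uM) drove fibril formation of recombinant tau K18 P301L, 15 uM unlabeled with 0.24 uM Alexa 594 label, for 6 hr at 37 C in 100 mM sodium acetate pH 7. Fluorescence polarization (555/632 nm) read 1 hr after 30 uM ThT.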
TexasRed fluor – Texas Red fluorescence interference in TRb-SRC2 counter-screen; actives 0.29% (n = 280,000); TRb/SRC2 Texas Red total fluorescence interference; Potency, µM (doses to about 106 µM), without a hit: at the highest dose fluorescence change, negative = quenching; active means well fitted curve in either direction with a large enough effect; inconclusive means small, poorly fitted or top-dose-only effect
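Human TRβ ligand-binding domain (0.6 uM) and Texas Red SRC2 peptide (20 nM) in Tris buffer with 1 uM T3 and 5% DMSO were incubated with pinned compound for 5 hr at ambient temperature. Total fluorescence was computed as S + 2P (555/632 nm).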
* hit, by the source's call; ? = inconclusive; . = no result shown; ! = not active in a repeat; [ ] = remark or other dose. Unless noted, the call rests on the fitted dose curve; in most records, active means well fitted curve in the direction sought with a large enough effect; inconclusive means small, poorly fitted or top-dose-only effect, or another doubt; inactive means no such curve, though single readings can be large; an effect the other way counts as inactive or inconclusive. Unless noted, on the % scale 0 is the no-effect control and ±100 the full control effect; potency means the concentration at half of the fitted maximal effect.

SMILES | Tau fluor cs | Tau ThT inhib | TRb-SRC2 inh | Tau FP inhib | TexasRed fluor
CCn1c(SC(C)C)nnc1-c1cc(-c2ccccc2)sc1N | ? | 12.6µM* | 0.5% | -10.6% | -0.5%
NNc1nc2c(Cl)ccc(Cl)c2s1 | 10µM*[quencher] | 11.2µM* | -6.4%[53 µM] | ? | -1.7%[53 µM]
CNC[C@H](O)c1ccc(O)c(O)c1 | ? | 14.1µM*! | 1.4% | 12.6µM*! | 0.7%
CCc1nn(CC(=O)NCc2ccccc2Cl)c(=O)c2cc3ccccc3n12 | -4.7% | -3.0% | 7.3% | -3.1% | 2.6%
CC(C)COc1ccc(C(=O)Nc2sc3c(c2C(=O)O)CC(C)(C)OC3)cc1 | ? | 15.8µM* | 13.5%[53 µM] | -8.3% | 1.1%[53 µM]
Oc1ccc(-c2csc(-c3c[nH]c4ccccc34)n2)c(O)c1 | 10µM*[quencher] | 6.31µM* | 0.5% | ? | -6.3%
Cc1ccc(SCC(Cc2ccccc2)N2CCN(C)CCC2=O)cc1 (stereo unspecified) | . | . | 1.7% | . | -1.7%
CC(=O)c1cccc(NC(=O)c2csc3c2CCCCC3)c1 | -26.1% | -8.4% | 5.0% | 2.3% | 1.2%
O=C(NNc1c2ccccc2nc2ccccc12)c1ccccc1O | 6.31µM*[quencher] | 2.24µM* | 4.1%[53 µM] | -0.6% | -14.2%[53 µM]
CN(C)c1nc(N/N=C/c2c[nH]c3ccccc23)nc(N2CCOCC2)n1 | -16.8% | ? | 5.7% | 14.8% | 0.6%
CC1(C)Cc2c(C#N)c(N)sc(=S)c2CO1 | -18.0% | ? | -0.1% | ? | -0.2%
CCN1C(=O)[C@H]2[C@H]3[C@H](O)[C@H](O)C/C(=N/OC/C=C(\C)CCC=C(C)C)[C@H]3CC[C@@H]2C1=O | -2.8%[11.6 µM] | -2.3%[11.5 µM] | 1.8%[11.2 µM] | -3.7%[11.6 µM] | -1.0%[11.2 µM]
COc1ccccc1N1CCN(S(=O)(=O)c2cccs2)CC1 | -20.4% | -10.2% | -19.8% | 1.8% | -4.4%
Cc1cc2cc(CNC(=O)c3ccc(S(=O)(=O)N(C)C)cc3)ccc2n1C | -26.5% | -15.3% | 3.2% | -7.2% | 2.0%
COC(=O)CCC(=O)OC1(C)C(=O)C=C2C=C3CCCN3C=C2C1=O (stereo unspecified) | -5.8%[11.6 µM] | 10µM*! | 0.5%[11.2 µM] | ? | 0.5%[11.2 µM]
COC/C=C/C1=CC2=CC(=O)C(C)(OC(=O)c3ccco3)C(=O)C2=CO1 (stereo unspecified) | ? | 25.1µM* | -8.4% | ? | 3.1%
OCCN(CCO)c1ccc(C(c2ccc(Cl)cc2)c2ccc(N(CCO)CCO)cc2Cl)c(Cl)c1 | 0.3% | 4.4% | 16.0% | 8.7% | -0.2%
CNc1cccc2c1C(=O)c1ccccc1C2=O | ? | 8.91µM* | -1.5% | -3.0% | 12.2%
CCCOc1cccc(C(=O)Nc2cc(-c3ccccc3)no2)c1 | ? | -4.9% | 1.6% | ? | 10.6%
Cc1ccc(Cl)cc1N1CCN(C(=O)c2noc3c2CCCC3)CC1 | -12.3% | -15.9% | -1.5% | -10.0% | -0.6%
COc1ccc(-c2[nH]c(-c3ccccc3)nc2SCC(=O)Nc2ccc3c(c2)OCCO3)cc1 | 8.91µM*[quencher] | ? | -2.0% | ? | -2.1%
CC(=O)Nc1ccc(Nc2nc(C)c([N+](=O)[O-])c(Nc3ccccc3)n2)cc1 | ? | 8.91µM* | -2.2%[53 µM] | 18.2% | -3.9%[53 µM]
O=C1c2ccccc2-c2n[nH]c(=O)c3ccc(N4CCCCC4)c1c23 | ? | 14.1µM* | 5.4% | -2.7% | -8.7%
